# According to ChEMBL document CHEMBL1961873, “Compounds: GSK PKIS; Assays: Nanosyn kinase panel” (2012):
# Target: T1, Protein kinase C iota type (Homo sapiens) (UniProt P41743)
# T1 sequence (whole entry): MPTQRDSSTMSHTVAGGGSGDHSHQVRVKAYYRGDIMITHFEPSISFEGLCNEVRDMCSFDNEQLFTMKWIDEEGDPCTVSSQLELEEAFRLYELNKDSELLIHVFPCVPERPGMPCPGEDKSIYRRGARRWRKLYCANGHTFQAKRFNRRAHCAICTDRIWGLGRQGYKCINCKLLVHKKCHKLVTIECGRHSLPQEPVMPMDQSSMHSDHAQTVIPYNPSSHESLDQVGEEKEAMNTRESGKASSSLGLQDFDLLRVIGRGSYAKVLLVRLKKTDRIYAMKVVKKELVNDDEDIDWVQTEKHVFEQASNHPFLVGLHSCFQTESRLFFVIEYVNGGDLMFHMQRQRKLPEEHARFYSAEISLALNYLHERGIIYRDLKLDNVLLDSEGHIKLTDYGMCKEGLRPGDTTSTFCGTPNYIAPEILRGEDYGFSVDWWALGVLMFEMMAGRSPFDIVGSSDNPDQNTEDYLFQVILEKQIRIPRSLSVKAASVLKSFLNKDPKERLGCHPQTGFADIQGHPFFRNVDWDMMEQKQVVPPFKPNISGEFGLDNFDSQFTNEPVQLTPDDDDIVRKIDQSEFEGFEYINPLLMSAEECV
# Settings: at 0.1 µM
row,Compound,inhibition [%]
1,COc1ccc(-c2coc3ncnc(N)c23)cc1,1.44
2,Cc1cc(O)cc(C)c1/C=C/c1cncc(-c2nn[nH]n2)c1,2.14
3,NCc1ccc(-c2nc(-c3ccc(Cl)c(O)c3)c(-c3ccncc3)[nH]2)cc1,-0.2
4,Cc1ccc(C(=O)NC2CCCCC2)cc1-c1ccc(C(=O)NCC2CC2)cc1,0.11
5,COc1cccc(-n2ncc3c(N/N=C/c4cccc(F)c4)ncnc32)c1,1.95
6,[O-][S+]1CCN(Cc2ccc(-c3ccc4ncnc(Nc5ccc(OCc6ccccc6)c(F)c5)c4c3)o2)CC1,1.01
7,COc1cc2c(cc1Nc1nc(N3CCc4ccccc43)c3cc[nH]c3n1)N(C(=O)CN(C)C)CC2,1.44
8,COc1cc2ncn(-c3cc(OCc4ccccc4Cl)c(C(N)=O)s3)c2cc1OC,1.15
9,COc1ccccc1Nc1ncc(-c2ccccc2)o1,3.88
10,c1cnn2ncc(-c3ccnc(Nc4ccc5c(c4)OCCO5)n3)c2c1,2.88
11,CS(=O)(=O)CCN(CC#N)Cc1ccc(-c2ccc3ncnc(Nc4ccc(OCc5cccc(F)c5)c(Cl)c4)c3c2)o1,1.19
12,CS(=O)(=O)CCNCc1ccc(-c2ccc3ncnc(Nc4ccc(OCc5cccc(F)c5)c(C(F)(F)F)c4)c3c2)o1,2.77
13,COc1ccc(-c2nn3ncccc3c2-c2ccnc(Nc3ccc(Cl)c(C(F)(F)F)c3)n2)cc1,0.28
14,CCn1c(-c2nonc2N)nc2ccncc21,0.76
15,Nc1ncnc2occ(-c3ccc(NC(=O)Nc4cccc(C(F)(F)F)c4)cc3)c12,3.47
16,CC(C)=Cc1cccc2c1/C(=N/Nc1ccc(S(N)(=O)=O)cc1)C(=O)N2,0.62
17,Fc1cccc(COc2ccc(Nc3ncnc4cc(-c5ccc[nH]5)sc34)cc2Cl)c1,1.76

row,Compound,inhibition [%]
1,CCN1CCC(CC(=O)Nc2n[nH]c3nc(-c4cccs4)c(Br)cc23)CC1,-1.06
2,NC(=O)c1ccc(-c2nc(-c3ccccn3)c(-c3ccc4c(c3)OCO4)[nH]2)cc1,0.81
3,CCn1c(-c2nonc2N)nc2c(C#CC(C)(C)O)nc(OC[C@@H](N)c3ccccc3)cc21,1.26
4,CCn1c(-c2nonc2N)nc2cncc(C(=O)N3CC[C@H](N)C3)c21,8.94
5,Cc1ccc(NC(=O)c2ccnc(N3CCCC3)c2)cc1-c1ccc(C(=O)NCC2CC2)cc1,2.01
6,COc1cc(C)c(NC(=O)CN(C)C)cc1Nc1nc(Nc2cccc(F)c2C(N)=O)c2cc[nH]c2n1,-0.31
7,CCn1c(-c2nonc2N)nc2cnc(Oc3cccc(NC(=O)c4ccc(OCCN5CCOCC5)cc4)c3)cc21,23.4
8,Nc1nc(-c2ccc3c(c2)C(=Cc2cc(Br)c(O)c(Br)c2)C(=O)N3)cs1,0.79
9,COc1ccc(-c2ccncc2)cc1C(N)=O,0.36
10,CC1=C(C(=O)Nc2ccc3[nH]ncc3c2)C(c2ccc(Cl)c(Cl)c2)CC(=O)N1 (centres undefined),0.23
11,Fc1cccc(COc2ccc(Nc3ncnc4sc(-c5cccs5)cc34)cc2Cl)c1,0.71
12,CN1CCC(C(=O)Nc2n[nH]c3nnc(-c4ccccc4)cc23)CC1,2.28
13,Cc1nn(C)c2cc(N(C)c3ccnc(Nc4cccc(S(N)(=O)=O)c4)n3)ccc12,2.3
14,COC(=O)Nc1nc2cc(Oc3ccc(NC(=O)Nc4cccc(C(=O)O)c4)cc3)ccc2[nH]1,0.47
15,CS(=O)(=O)CCNCc1nc(-c2ccc3ncnc(Nc4ccc(F)c(Cl)c4)c3c2)cs1,-0.92
16,CS(=O)(=O)CCNCc1ccc(-c2ccc3ncnc(Nc4ccc(OCc5ccccc5)c(Cl)c4)c3c2)o1,0.76
17,COC(=O)Nc1nc2cc(Oc3cccc(NC(=O)Nc4cc(C(F)(F)F)ccc4F)c3)ccc2[nH]1,-0.71
